Bioassay records (PubChem)
Shn3 inh set2 – reduces Shn3 3'UTR luciferase signal in osteoblasts; Clone20 osteoblast Shn3 3'UTR firefly luciferase, 24 h; 0.52% of 360,000 active; AID 588674; inhibition, % at 12.5 µM;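 active = mean inhibition of at least 75% with every replicate also reaching 75%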;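 also: 0% = median of neutral control wells and 100% = pilot-screen positive control compound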
Peg3 promoter – Peg3 promoter activity inhibition. HeLa PEG-Prom luciferase reporter, luminescence, overnight. inhibition, % at 20 µM. 1.7% of 360,000 active. AID 588405;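 active = inhibition of at least 50% at 20 µM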
TRPM1 prom inh – inhibitors of MITF-driven TRPM1 promoter in melanoma cells. SK-MEL-5 TRPM1 promoter luciferase, 24 h. AID 488899. 0.83% of 330,000 active. inhibition, % at 12.5 µM;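 active = mean inhibition across replicates of 60% or more, whatever share of single replicates reaches that level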
TWEAK Fn14 block – blocks TWEAK-Fn14 interaction in a reporter cell assay; TWEAK-stimulated Fn14 reporter cells, luciferase luminescence, 8 h; inhibition, % at 10 µM; 2% of 360,000 active; in the data active = inhibition above about 50%
LMP1 NFkB inh – reduces LMP1-driven NF-kappaB luciferase signal; 0.69% of 350,000 active; inhibition, % at 12.5 µM; LMP1-induced NF-kappaB luciferase reporter cells, luminescence; AID 504558; in the data active = inhibition above about 41%;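 also: 0% = neutral control wells and 100% = reference inhibitor control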
TROY NFkB inh – TROY signaling inhibition. Q293 LMP1-TROYcd NF-kB luciferase reporter, 4 h. inhibition, % at 10 µM. 0.98% of 360,000 active;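 active = compounds whose plate-normalised and pattern-corrected inhibition of the luciferase reporter signal at the single screening dose is 50% or more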
An asterisk follows results filed as active; ? = inconclusive; nt = no result shown; ! = not active in a repeat. An excerpt weighted towards active compounds, which were near 4.1% of everything screened.

SMILES | Shn3 inh set2 | Peg3 promoter | TRPM1 prom inh | TWEAK Fn14 block | LMP1 NFkB inh | TROY NFkB inh
Cn1c(=O)c(S(=O)C2CCCCC2)c(O)c2ccccc21 (centres undefined) | -3.6 | 22.5 | -9.2 | 15.0 | -6.1 | 3.4
CC(C)CCNC(=O)CN(C(=O)CCC(=O)Nc1nccs1)c1ccc2c(c1)OCCO2 | 23.4 | 38.6 | 17.4 | 78.3* | 16.8 | 68.9*
CCCCn1c(=N)n(CC(O)COc2cccc(C)c2)c2ccccc21 (centres undefined) | 77.2 | 69.7* | 0.6 | -52.8 | -5.8 | -5.8
O=[N+]([O-])c1ccc(COc2ccc(-c3[nH]ncc3-c3ccc(Cl)cc3)c(O)c2)cc1 | 14.3 | 34.8 | 10.8 | 50.9* | -11.4 | 22.6
O=[N+]([O-])c1cc(S(=O)(=O)Oc2ccccc2)ccc1Cl | 46.2 | 107.1* | 87.0* | 38.0 | -1.4 | 4.6
COc1ccc(N2CCN(CCCn3ccc(NC(=O)OCc4ccccc4)nc3=O)CC2)cc1 | 19.9 | 1.1 | nt | 15.9 | -0.2 | 7.6
COc1ccc(C(C(=O)NC2CCCC2)N(C(=O)c2snc(-c3ccc(F)cc3)c2N)c2ccccc2)cc1 (centres undefined) | 4.6 | 38.6 | 17.6 | -80.3 | -30.1 | -15.0
O=C(CC[C@H]1O[C@@H](n2ccc(=O)[nH]c2=O)[C@H](O)[C@@H]1O)N[C@H](Cc1ccccc1)C(=O)NCC1CCCCC1 | -24.1 | 7.3 | nt | -7.8 | nt | 10.4
CC(C)C(CCNCc1ccccn1)c1ccc(Cl)cc1 (centres undefined) | 15.0 | -5.0 | 3.0 | 3.1 | -0.8 | -0.3
CSc1nnc(NC(=O)c2nc(S(=O)(=O)Cc3cccc(C)c3)ncc2Cl)s1 | 96.0* | 101.3* | 81.0* | 94.3* | ? | 46.2
Oc1ccc(-c2nc3c4c(ncn3n2)-c2ccccc2CC42CCCC2)cc1 | 8.5 | 110.7* | 11.7 | 77.1* | -8.4 | 30.3
COc1cc(C(=O)O)c2c(c1C)OC(=O)c1c(C)cc(O)c(C=O)c1O2 | 14.2 | 9.8 | -6.2 | -0.9 | 0.2 | 2.2
N#Cc1ccccc1OCCN1C(=O)c2ccccc2C1=O | -44.7 | -80.5 | -61.5 | 16.7 | -9.0 | -48.0
O=C1CC(=O)N(Cc2ccco2)C(=S)N1 | -10.4 | 9.7 | 7.5 | 51.3* | 0.0 | 4.6
COc1cccc2cc(C(=O)N3CCc4ccccc43)c(=O)oc12 | 22.2 | -55.8 | -7.9 | 50.4* | 1.3 | 13.5
Cc1ccc(NC(=S)Nc2cccc(S(=O)(=O)Nc3c(C)n(C)n(-c4ccccc4)c3=O)c2)cc1 | -16.1 | -41.7 | 3.1 | 3.0 | 69.2* | -21.9
COc1ccc(NC(=O)c2cc([N+](=O)[O-])ccc2O)cc1 | 65.6 | 83.4* | 83.7* | 104.0* | 74.8* | 86.9*
Cc1ccccc1CN1CCSc2sccc2C1=O | -8.1 | 5.5 | 2.5 | 0.9 | 8.1 | 18.6
Oc1ccc(/C=N/Nc2ccnc3cc(Cl)ccc23)c(O)c1O | 6.7 | 12.9 | -8.8 | -6.9 | 3.8 | -6.5
CCOCc1c(C(=O)NC2=Nc3ccccc3NC(CC)=C2C(=O)OCC)oc2ccccc12 | 39.4 | 65.5* | 1.3 | 22.6 | 10.2 | 17.4
CC(C)Oc1ccc(F)cc1-c1cc(C(=O)NCc2cc(C(F)(F)F)cc(C(F)(F)F)c2)[nH]n1 | -0.3 | 22.0 | nt | 50.9* | nt | 48.3
Cc1ccc(S(=O)(=O)N2C[C@@H]3CCCC[C@@H]3[C@@H](C)[C@H]2c2cn(Cc3ccccc3)c3ncccc23)cc1 | 88.8* | 16.0 | 45.5 | 34.1 | 26.2 | 40.8
Cc1cc(C(=O)CN2C(=O)C(=O)N(Cc3ccccc3)C2=O)c(C)n1-c1ccc2c(c1)OCCO2 | 6.7 | 22.0 | -4.5 | 51.2* | 1.8 | 22.0
CC(=O)Oc1ccc(N2C(=O)C3C4C=CC(CO)(O4)C3C2=O)cc1 (centres undefined) | 0.5 | 25.9 | 11.8 | -5.3 | -4.0 | 7.1
Cc1ccc(NC(=O)CN(C)C(=O)c2ccc(NS(=O)(=O)c3ccc4[nH]c(=O)[nH]c4c3)cc2)cc1 | 13.1 | -4.5 | 8.1 | -4.2 | -9.5 | -7.6
SMILES | Shn3 inh set2 | Peg3 promoter | TRPM1 prom inh | TWEAK Fn14 block | LMP1 NFkB inh | TROY NFkB inh
COc1ccc(-c2cc(-c3ccccc3)c(C#N)c(S(C)=O)n2)cc1 (centres undefined) | 1.7 | 113.7* | 69.6* | 11.8 | 10.6 | -19.9
O=C(c1n[nH]c(=O)c2ccccc12)N1CCN(Cc2ccc3c(c2)OCO3)CC1 | -1.7 | 6.4 | -1.2 | 1.9 | 1.3 | 6.4
CCc1nc2c(OCc3c(C)noc3C)cccn2c1N(C)C(=O)C(C)C | -4.7 | 16.4 | nt | -2.4 | nt | 4.5
FC(F)(F)c1ccccc1Cc1c(C2CCCCC2)nc2ccc(Br)cn12 | -6.3 | -46.6 | nt | -0.3 | nt | -1.2
Cc1cccc(N=Nc2ccc(O)c3ncccc23)c1 | 87.4* | -101.9 | 70.8* | 90.1* | 52.4* | -36.5
COc1ccc(S(=O)(=O)N2CCCc3ccccc32)cc1OC | -27.6 | 6.2 | 3.1 | 55.9* | -11.5 | 60.2*
C(=C\CSc1nnnn1-c1ccccc1)/CSc1nnnn1-c1ccccc1 | 18.0 | 26.2 | 8.4 | 10.4 | -6.9 | -3.1
O=C(O)c1[nH]c2ccc(Cl)cc2c1CC(=O)N1CCN(C(=O)c2ccco2)CC1 | 1.0 | -2.8 | 10.2 | -7.3 | 2.9 | -0.8
Fc1cccc2sc(Nc3nc4cc5c(cc4s3)OCCO5)nc12 | -37.2 | -124.8 | -9.0 | 73.4* | -48.0 | 71.9*
Cc1sc2ncnc(N3CCC(C(=O)Nc4ccc(S(N)(=O)=O)cc4)CC3)c2c1C | 2.7 | 23.0 | -14.6 | 49.9 | 0.3 | 36.1
O=C(Oc1cccc(Nc2ncnc3ccccc23)c1)c1ccccc1Cl | 15.0 | -244.5 | 2.9 | 82.5* | 11.1 | 59.4*
Cc1ccc(N(C(=O)c2nsc(Cl)c2Cl)C(C(=O)NC2CCCC2)c2ccc(O)cc2)cc1C (centres undefined) | 4.8 | -56.5 | -7.0 | 9.4 | -22.4 | -3.2
CC(C)CC(N)c1csc(Nc2ncccn2)n1 (centres undefined) | -5.5 | 7.6 | nt | -3.4 | nt | -3.4
C[C@@H]1[C@@H](Sc2ccccc2)CC(=O)O[C@@H]1c1ccc(-c2ccccc2)cc1 | -23.7 | 97.5* | 11.1 | 35.9 | 1.9 | -26.8
COc1ccccc1C(=O)NC(CCSC)C(=O)OCC(=O)N1CCN(S(=O)(=O)c2ccc(C)cc2)CC1 (centres undefined) | 4.2 | -2.6 | nt | -4.4 | -2.9 | 1.0
Cc1c2ccccc2cc[n+]1CCCS(=O)(=O)[O-] | 15.9 | -3.4 | -2.4 | 12.8 | 7.8 | 14.4
O=C1Nc2ccc(Br)cc2/C1=N\N=C\C1=C(N2CCOCC2)C(=C/c2ccccc2)/CC1 | -15.7 | 30.3 | 29.7 | 10.1 | -1.9 | 17.1
COc1ccc(C=CC(=O)c2ccc(OCc3ccccc3)c(OC)c2)cc1OC | -14.6 | 29.6 | nt | -11.9 | 7.5 | -20.1
Cc1ccc(Nc2nc(-c3cccs3)cs2)nc1 | 0.9 | -53.2 | 18.5 | 74.7* | 35.5 | 70.5*
O=C(O)c1ccccc1C(=O)N1CCN(c2ncccn2)CC1 | -24.3 | -13.0 | -11.2 | -7.3 | -0.9 | 3.8
N#CCCCC#Cc1ccc2c(c1)COc1c3ccccc3nn1-2 | -13.9 | -39.7 | 9.6 | 93.4* | -4.7 | 81.0*
